The source made the active and inactive calls.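 Rule for the calls: active = at least 20% inhibition of 6-phosphogluconate dehydrogenase activity; inactive = the rest.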 Where a SMILES comes first, the peptide text is derived from it.

Results on 40 compounds are retold here after PubChem BioAssay.

The target in the assay is 6-phosphogluconate dehydrogenase, decarboxylating (Homo sapiens) (UniProt P52209). In words: 6PGD enzyme inhibitors, primary screen, biochemical, human, recombinant enzyme, NADPH absorbance (AID 1159550). The note with it: recombinant 6PGD, NADPH absorbance 341 nm; at 10 µM; stronger effect = higher value.
Sequence of 6-phosphogluconate dehydrogenase, decarboxylating (Homo sapiens) (P52209 whole entry, looked up): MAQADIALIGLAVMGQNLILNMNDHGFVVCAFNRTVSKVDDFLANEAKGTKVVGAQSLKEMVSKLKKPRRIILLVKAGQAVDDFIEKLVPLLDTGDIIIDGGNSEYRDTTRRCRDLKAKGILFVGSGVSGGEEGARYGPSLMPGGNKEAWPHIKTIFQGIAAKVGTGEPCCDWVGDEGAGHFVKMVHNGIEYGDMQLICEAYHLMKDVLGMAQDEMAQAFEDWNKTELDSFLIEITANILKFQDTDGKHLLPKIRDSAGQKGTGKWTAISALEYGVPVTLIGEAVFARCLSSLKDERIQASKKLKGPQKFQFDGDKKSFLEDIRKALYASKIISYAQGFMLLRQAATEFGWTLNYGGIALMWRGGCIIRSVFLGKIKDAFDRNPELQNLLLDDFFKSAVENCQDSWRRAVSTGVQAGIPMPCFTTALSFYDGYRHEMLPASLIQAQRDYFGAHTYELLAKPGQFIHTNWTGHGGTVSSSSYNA
As a reminder, the inhibition is the change of the read-out against control, counted positive when it falls. On to `CC1OC(OC2C(Oc3cc(O)c4c(=O)cc(-c5ccc(O)cc5)oc4c3)OC(CO)C(O)C2O)C(O)C(O)C1O` (stereo not given), for which the inhibition is -11.1% (inactive).
The same measure for `CC1=CCCC(C)=CCC(C)(C)C=CC1`: -0.753% (inactive); for `CC(C)CC(NC(=O)C1CCCN1C(=O)C(N)C(C)C)C(=O)O` (stereo not given): 14% (inactive).
The same measure for `COc1c(C(=O)O)ccc2c1CCC(C)(C)O2`: 17.1% (inactive).
The same measure for `CC(=O)O[C@@H]1CC2C(C)(C)C(=O)[C@@H]3O[C@@H]3[C@]2(C)C2CC[C@]3(C)C(=CC(=O)O[C@H]3c3ccoc3)[C@@]21C` (stereo not given in full): 0.52% (inactive); for `COc1ccc(C2COc3c(ccc(O)c3OC)C2)c(OC)c1O` (stereo not given): -5.05% (inactive); for `CCCCC(CC)COC(=O)COc1cc(Cl)c(Cl)cc1Cl` (stereo not given): 4.06% (inactive).
With `C#CCCCCCCCCCCCC(=O)CC(O)COC(C)=O` (stereo not given), the inhibition was -5.7% (inactive).
The same measure for `OC[C@H]1O[C@@H](O[C@H]2[C@H](O)[C@@H](O)[C@H](O)O[C@@H]2CO)[C@H](O)[C@@H](O)[C@@H]1O`: -3.99% (inactive); for `O=C(Oc1cc(OC(=O)c2ccccc2)c2c(c1)O[C@H](c1ccc(OC(=O)c3ccccc3)c(OC(=O)c3ccccc3)c1)[C@@H](OC(=O)c1ccccc1)C2)c1ccccc1`: -9.47% (inactive).
For the compound `COc1ccc(-c2c(OC)c3c(OC)c4c(cc3oc2=O)OC(C)(C)C=C4)cc1`, the inhibition was 5.26% (inactive).
The same measure for `COC(=O)CCC(=O)O[C@H]1CCC2(C)C(CCC3C2C(=O)[C@@H](O)C2(C)C3CC3OC4(CCC(C)CO4)C(C)C32)C1` (stereo not given in full): 4.65% (inactive); for `Nc1ncnc2c1ncn2C1CC(O)C(CO)O1` (stereo not given): 2.59% (inactive); for `COc1ccc2c(c1)CC[C@@H]1[C@@H]2CC[C@]2(C)[C@@H](O)[C@H](O)C[C@@H]12`: 5.45% (inactive).
The same measure for `CC(=O)OC1CC2C(C)(C)C(=O)C=CC2(C)C2CCC3(C)C(c4ccoc4)OC(=O)C4OC43C12C` (stereo not given): -18.7% (inactive).
With `COC(=O)C[C@H]1C(C)(C)C(=O)[C@@H]2CC3C4=CC(=O)O[C@@H](c5ccoc5)[C@]4(C)CC[C@@H]3[C@@]1(C)C2=O` (stereo not given in full), the inhibition is 12.7% (inactive).
For `CC(=O)O[C@H]1C[C@@H](O)C(C)(C)[C@@H]2C[C@@H](OC(C)=O)[C@]3(C)[C@H](CC[C@@]4(C)[C@@H](c5ccoc5)OC(=O)[C@H]5O[C@@]534)[C@@]12C` the value was 1.48% (inactive); for `C/C=C(/C)C(=O)O[C@H]1Cc2c(ccc3ccc(=O)oc23)OC1(C)C`, 9.34% (inactive); for `COc1ccc(C(C)C(=O)c2ccc(O)cc2O)cc1` (stereo not given), 10.6% (inactive).
For `C[C@]12CC[C@@H]3c4ccc(OC(=O)CCC(=O)O)cc4CC[C@H]3[C@@H]1CCC2=O` the value was 5.64% (inactive); for `CC(=O)OC1CC[C@@]2(C)C(CC[C@H]3[C@@H]4CC=C(C(C)=O)[C@@]4(C)C(=O)C[C@@H]32)C1` (stereo not given in full), 4.79% (inactive); for `CC(C)CCC[C@@H](C)[C@H]1CC[C@H]2[C@@H]3CC[C@H]4CCCC[C@]4(C)[C@H]3CC[C@]12C`, 11.6% (inactive).
With `O=c1c(O)cc([C@H]2Oc3cc(O)cc(O)c3C[C@H]2O)cc2c([C@H]3Oc4cc(O)cc(O)c4C[C@H]3O)cc(O)c(O)c12`, the inhibition is 31.2% (active).
Take `CC(=O)OC1C=C(C)C(COc2ccc3ccc(=O)oc3c2)C2(C)CCC(O)C(C)(C)C12` (stereo not given): the inhibition is 9.19% (inactive).
For `CC(=O)O[C@H]1CC[C@]2(C)C(C[C@H](OC(C)=O)[C@]3(C)C4=CC(=O)O[C@H](c5ccoc5)[C@@]4(C)CCC23)C1(C)C` (stereo not given in full) the value was -15.5% (inactive); for `CC(C)(O)[C@@H]1Cc2cc3ccc(=O)oc3cc2O1`, -0.979% (inactive).
For `CC[C@H](C(=O)[C@@H](C)[C@@H](O)[C@H](C)[C@@H]1O[C@@H]([C@@H](CC)C(=O)O)CC[C@@H]1C)[C@H]1O[C@]2(C=C[C@@H](O)[C@]3(CC[C@@](C)([C@H]4CC[C@](O)(CC)[C@H](C)O4)O3)O2)[C@H](C)C[C@@H]1C` the value was 2.61% (inactive); for `NCCCC[C@H](N)C(=O)N[C@@H](Cc1ccccc1)C(=O)N[C@@H](Cc1ccc(O)cc1)C(=O)O` (H-Lys-Phe-Tyr-OH), 6.75% (inactive).
The same measure for `CC(C)CCC[C@@H](C)[C@H]1CC[C@H]2[C@@H]3CC[C@@H]4C[C@H](O)CC[C@]4(C)[C@H]3CC[C@]12C`: -3.72% (inactive); for `COc1c(-c2ccccc2)oc2c(OC)cccc2c1=O`: -9.55% (inactive); for `NCC1O[C@@H](O[C@H]2C(O)C(O[C@@H]3OC(CO)[C@H](O)[C@H](N)C3O)[C@@H](N)C[C@H]2N)C(O)[C@@H](O)[C@H]1O` (stereo not given in full): -2.65% (inactive).
As for `O=C(O)[C@H]1CCCNC1`, the inhibition is 2.88% (inactive).
In the case of `C[C@H](CCC(=O)O)[C@H]1CC[C@H]2[C@@H]3C=C[C@@H]4C[C@H](O)CC[C@]4(C)[C@H]3CC[C@]12C`, the inhibition is 3.87% (inactive).
For `Cn1nnnc1SCC1=C(C(=O)O)N2C(=O)[C@@H](NC(=O)[C@@H](O)c3ccccc3)[C@H]2SC1` the value was 0.99% (inactive); for `COc1cc2c(cc1O)[C@@H](Cc1ccc(O)cc1)N(C)CC2`, 0.499% (inactive); for `CC(=O)Oc1ccc(-c2cc(=O)c3c(OC(C)=O)cc(OC(C)=O)cc3o2)cc1`, -7.11% (inactive).
For `CC(=O)OC1CCC2(C)C3=C(CC[C@H]2C1(C)C)[C@@]1(C)CC[C@@H]([C@@H](C)CCC=C(C)C)[C@]1(C)CC3` (stereo not given in full) the value was -9.29% (inactive).
For `O=C(Oc1cc([C@H]2Oc3cc(O)cc(O)c3C[C@H]2O)cc2c([C@H]3Oc4cc(O)cc(O)c4C[C@H]3O)cc(O)c(OC(=O)c3cc(O)c(O)c(O)c3)c2c1=O)c1cc(O)c(O)c(O)c1` the value was -0.352% (inactive).
As for `CC[C@@H](/C=C/[C@@H](C)[C@H]1CC[C@H]2[C@@H]3CC=C4C[C@@H](O)CC[C@]4(C)[C@H]3CC[C@]12C)C(C)C`, the inhibition is 15.3% (inactive).
For `CC(C)CCCC(C)C1CCC2C3C(=O)C=C4C[C@@H](O)CCC4(C)C3CCC12C` (stereo not given in full) the value was 12.2% (inactive).
